Assay results: PubChem BioAssay (Tox21)
Results filed as inconclusive are left out. A call without a number means that no potency is given here. Calls of active or inactive are those of the source. Unless noted, calls follow the shape of the dose curve; as a rule, active = well fitted cell-killing curve with a large enough effect in the repeat runs (not every such curve was filed as active); inconclusive = weak or mixed curves, or effect the other way; inactive = no such curve, though single readings can be large or run the other way.

Tested on: not listed separately
Experiment: qHTS assay to identify small molecule agonists of the farnesoid-X-receptor (FXR) signaling pathway - cell viability counter screen (AID 743218; active = well fitted cell-killing curve with a large enough effect in the repeat runs; also: nearly all actives have a fitted effect of over 45% in size; also: potency is read from the fitted curve at half-maximal effect)
Settings: FXR-bla HEK293T viability, CellTiter-Glo luminescence, 16 h; series mostly up to 62.6 µM
How it was run: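 FXR-UAS-bla HEK 293T cells, plated 5 h at 37 C, were exposed to compounds for 16 h at 37 C. CellTiter-Glo was then added to the same wells as the bla readout; luminescence read after 30 min at room temperature.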

Row | Compound | Potency
1 | C#CC(C)N(C)C(=O)Nc1ccc(Cl)cc1 (stereo unspecified) | 436 nM (active)
2 | CCN(C)C(=O)Oc1cccc([C@H](C)N(C)C)c1 | inactive
3 | CC(=O)c1ccc2c(c1)Cc1ccccc1-2 | inactive
4 | CCN1CCc2nc(N)oc2CC1 | inactive
5 | BrCCCCCBr | inactive
6 | CCC(C=O)CC | inactive
7 | CN(CCOc1ccc(NS(C)(=O)=O)cc1)CCc1ccc(NS(C)(=O)=O)cc1 | inactive
8 | CN(C)CCOCCO | inactive
9 | CCOC(=O)CC(=O)c1ccccc1 | inactive
10 | O=C(O)c1ccc(Cl)cc1Cl | inactive
11 | CN(C)c1ccc(C=O)cc1 | inactive
12 | CC(=C(CCOC(=O)C(C)C)SSC(CCOC(=O)C(C)C)=C(C)N(C=O)Cc1cnc(C)nc1N)N(C=O)Cc1cnc(C)nc1N | inactive
13 | C[C@@H](Oc1ccc(CNC(=O)c2cccnc2Oc2ccc3c(c2)OCO3)c(F)c1)C(=O)O | inactive
14 | N[C@@H](COP(=O)(O)O)C(=O)O | inactive
15 | COCCOCCOCCOCCO | inactive
16 | CNC(=O)[C@H]1O[C@@H](n2cnc3c(NCc4cc(Cl)ccc4OCc4cc(C)no4)ncnc32)[C@H](O)[C@@H]1N | inactive
17 | O=C(O)CCSSCCC(=O)O | inactive
18 | COc1ccc(-c2cc(=O)c3c(O)cc(O[C@@H]4O[C@H](CO[C@@H]5O[C@@H](C)[C@H](O)[C@@H](O)[C@H]5O)[C@@H](O)[C@H](O)[C@H]4O)cc3o2)cc1O | inactive
19 | O=C(CS(=O)Cc1ccco1)NC/C=C\COc1cc(CN2CCCCC2)ccn1 (stereo unspecified) | inactive
20 | COc1cc(N)ccc1C | inactive
21 | COc1ccc(S(=O)(=O)N2c3ccc(Cl)cc3[C@@](O)(c3ccccc3Cl)[C@H]2C(=O)N2CCC[C@@H]2C(N)=O)cc1OC | inactive
22 | Cc1ccc2c(c1)OCC(=O)CO2 | inactive
23 | CCCCOC(=O)c1ccccc1 | inactive

Molecular target: Bile acid receptor (Homo sapiens) (UniProt Q96RI1)
Experiment: qHTS assay to identify small molecule agonists of the farnesoid-X-receptor (FXR) signaling pathway (AID 743220; active = well fitted activation curve with a large enough effect in the signal ratio in the repeat runs, not every such curve was filed as active; the % refers to the signal ratio)
Settings: HEK293T FXR-UAS-bla, beta-lactamase FRET ratio, 16 h; series mostly up to 62.6 µM
How it was run: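 Beta-lactamase reporter under UAS control in GeneBLAzer FXR HEK 293T cells (5000/well) measured with LiveBLAzer FRET substrate after 2 h at room temperature. Compound exposure lasted 16 h at 37C.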

Bile acid receptor (Homo sapiens), sequence (Q96RI1 whole entry, looked up): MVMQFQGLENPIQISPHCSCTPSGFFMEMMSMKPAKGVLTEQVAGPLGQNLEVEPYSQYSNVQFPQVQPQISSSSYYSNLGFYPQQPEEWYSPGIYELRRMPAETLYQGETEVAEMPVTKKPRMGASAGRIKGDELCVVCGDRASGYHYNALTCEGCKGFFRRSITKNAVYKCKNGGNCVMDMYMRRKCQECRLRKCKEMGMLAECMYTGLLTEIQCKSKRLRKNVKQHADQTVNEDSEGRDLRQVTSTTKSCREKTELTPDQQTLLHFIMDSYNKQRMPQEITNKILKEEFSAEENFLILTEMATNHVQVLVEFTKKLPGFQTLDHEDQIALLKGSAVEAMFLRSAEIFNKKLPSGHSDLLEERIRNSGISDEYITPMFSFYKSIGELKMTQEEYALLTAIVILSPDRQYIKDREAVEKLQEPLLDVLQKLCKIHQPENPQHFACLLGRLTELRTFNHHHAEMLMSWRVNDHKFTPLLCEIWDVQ

Row | Compound | Potency
24 | C#CC(C)N(C)C(=O)Nc1ccc(Cl)cc1 (stereo unspecified) | inactive
25 | CC(C)(C)OC(=O)c1ccc(O)cc1 | inactive
26 | CCN(C)C(=O)Oc1cccc([C@H](C)N(C)C)c1 | inactive
27 | CC(=O)c1ccc2c(c1)Cc1ccccc1-2 | inactive
28 | CCN1CCc2nc(N)oc2CC1 | inactive
29 | COc1nccnc1NS(=O)(=O)c1ccc(N)cc1 | inactive
30 | BrCCCCCBr | inactive
31 | c1ccc2c(c1)ccc1c3ccccc3ccc21 | inactive
32 | CCC(C=O)CC | inactive
33 | CN(CCOc1ccc(NS(C)(=O)=O)cc1)CCc1ccc(NS(C)(=O)=O)cc1 | inactive
34 | O=C1c2ccccc2C(=O)N1CCl | inactive
35 | CN(C)CCOCCO | inactive
36 | O=C(O)c1ccc(Cl)cc1Cl | inactive
37 | CN(C)c1ccc(C=O)cc1 | inactive
38 | CCOc1cc(NC(C)=O)ccc1C(=O)OC | inactive
39 | CC(=C(CCOC(=O)C(C)C)SSC(CCOC(=O)C(C)C)=C(C)N(C=O)Cc1cnc(C)nc1N)N(C=O)Cc1cnc(C)nc1N | inactive

Row | Compound | Potency
40 | C[C@@H](Oc1ccc(CNC(=O)c2cccnc2Oc2ccc3c(c2)OCO3)c(F)c1)C(=O)O | inactive
41 | N[C@@H](COP(=O)(O)O)C(=O)O | inactive
42 | COCCOCCOCCOCCO | inactive
43 | CCCCCCCC/C=C\CCCCCCCC(=O)OCCCC | inactive
44 | Cc1ccsc1/C=C/C1=NCCCN1C | inactive
45 | CNC(=O)[C@H]1O[C@@H](n2cnc3c(NCc4cc(Cl)ccc4OCc4cc(C)no4)ncnc32)[C@H](O)[C@@H]1N | inactive
46 | O=C(O)CCSSCCC(=O)O | inactive
47 | NNc1nnc(NN)c2ccccc12 | inactive
48 | O=C(CS(=O)Cc1ccco1)NC/C=C\COc1cc(CN2CCCCC2)ccn1 (stereo unspecified) | inactive
49 | COc1cc(N)ccc1C | inactive
50 | Cc1ccc2c(c1)OCC(=O)CO2 | inactive
51 | Cc1nc2n(c(=O)c1CCN1CCC(c3noc4cc(F)ccc34)CC1)CCC[C@H]2O | inactive
52 | CC(CN)CC(C)(C)CCN (stereo unspecified) | inactive
53 | COC(=O)c1ccccc1C(=O)c1ccc(OCCN2CCCCC2)cc1 | inactive
54 | Nc1nnc(-c2cccc(Cl)c2Cl)c(N)n1 | inactive
55 | O=C1c2ccccc2C(=O)C1c1ccccc1 | inactive

Tested on: not listed separately
Experiment: qHTS assay to identify small molecule antagonists of the farnesoid-X-receptor (FXR) signaling pathway - cell viability counter screen (AID 743221); also: nearly all actives have a fitted effect of over 50% in size
Settings: FXR-bla HEK293T viability, CellTiter-Glo luminescence, 16 h; series mostly up to 62.6 µM
How it was run: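 Luminescence from CellTiter-Glo measures cytotoxicity in GeneBLAzer FXR-UAS-bla HEK 293T cells. Cells were exposed to compounds with 50 uM chenodeoxycholic acid (final) for 16 h at 37 C, in wells also used for the reporter readout.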

Row | Compound | outcome
56 | CC(C)(C)OC(=O)c1ccc(O)cc1 | inactive
57 | CCN(C)C(=O)Oc1cccc([C@H](C)N(C)C)c1 | inactive
58 | CC(=O)c1ccc2c(c1)Cc1ccccc1-2 | inactive
59 | CCN1CCc2nc(N)oc2CC1 | inactive
60 | COc1nccnc1NS(=O)(=O)c1ccc(N)cc1 | inactive
61 | BrCCCCCBr | inactive
62 | c1ccc2c(c1)ccc1c3ccccc3ccc21 | inactive
63 | CN(CCOc1ccc(NS(C)(=O)=O)cc1)CCc1ccc(NS(C)(=O)=O)cc1 | inactive
64 | O=C1c2ccccc2C(=O)N1CCl | inactive
65 | CN(C)CCOCCO | inactive
66 | CCOC(=O)CC(=O)c1ccccc1 | inactive
67 | O=C(O)c1ccc(Cl)cc1Cl | inactive
68 | CN(C)c1ccc(C=O)cc1 | inactive
69 | O=C(NCCN1CCOCC1)c1ccc(Cl)cc1 | inactive
70 | N[C@@H](COP(=O)(O)O)C(=O)O | inactive
71 | COCCOCCOCCOCCO | inactive

Row | Compound | outcome
72 | CCCCCCCC/C=C\CCCCCCCC(=O)OCCCC | inactive
73 | Cc1ccsc1/C=C/C1=NCCCN1C | inactive
74 | O=C(O)CCSSCCC(=O)O | inactive
75 | COc1ccc(-c2cc(=O)c3c(O)cc(O[C@@H]4O[C@H](CO[C@@H]5O[C@@H](C)[C@H](O)[C@@H](O)[C@H]5O)[C@@H](O)[C@H](O)[C@H]4O)cc3o2)cc1O | inactive
76 | NNc1nnc(NN)c2ccccc12 | inactive
77 | O=C(CS(=O)Cc1ccco1)NC/C=C\COc1cc(CN2CCCCC2)ccn1 (stereo unspecified) | inactive
78 | COc1cc(N)ccc1C | inactive
79 | COc1ccc(S(=O)(=O)N2c3ccc(Cl)cc3[C@@](O)(c3ccccc3Cl)[C@H]2C(=O)N2CCC[C@@H]2C(N)=O)cc1OC | inactive
80 | Cc1ccc2c(c1)OCC(=O)CO2 | inactive
81 | Cc1nc2n(c(=O)c1CCN1CCC(c3noc4cc(F)ccc34)CC1)CCC[C@H]2O | inactive
82 | CC(CN)CC(C)(C)CCN (stereo unspecified) | inactive
83 | COC(=O)c1ccccc1C(=O)c1ccc(OCCN2CCCCC2)cc1 | inactive
84 | Nc1nnc(-c2cccc(Cl)c2Cl)c(N)n1 | inactive
85 | O=C1c2ccccc2C(=O)C1c1ccccc1 | inactive
86 | CCCCOC(=O)c1ccccc1 | inactive
